According to PubChem BioAssay AID588726 (The Scripps Research Institute Molecular Screening Center, 2011):
Out of some 360,000 compounds screened, about 8,200 (2.3%) were called active. Cut-off read from the data, not from the text of the source: active = inhibition above about 27%; inactive = the rest. The full list was thinned out, with actives kept by preference.

Molecular target: Fructose-bisphosphate aldolase (Mycobacterium tuberculosis (strain ATCC 25618 / H37Rv)) (UniProt P9WQA3)
Experiment: Mtb FBA enzyme inhibitors, primary screen, biochemical, fluorescence, strain H37Rv (AID 588726);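 note: 0% = vehicle and 100% = reference inhibitor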
Details: purified M. tuberculosis FBA, fluorescence read-out, at 1 µM, active compounds read high

Sequence of Fructose-bisphosphate aldolase (Mycobacterium tuberculosis (strain ATCC 25618 / H37Rv)) (P9WQA3 whole entry, looked up): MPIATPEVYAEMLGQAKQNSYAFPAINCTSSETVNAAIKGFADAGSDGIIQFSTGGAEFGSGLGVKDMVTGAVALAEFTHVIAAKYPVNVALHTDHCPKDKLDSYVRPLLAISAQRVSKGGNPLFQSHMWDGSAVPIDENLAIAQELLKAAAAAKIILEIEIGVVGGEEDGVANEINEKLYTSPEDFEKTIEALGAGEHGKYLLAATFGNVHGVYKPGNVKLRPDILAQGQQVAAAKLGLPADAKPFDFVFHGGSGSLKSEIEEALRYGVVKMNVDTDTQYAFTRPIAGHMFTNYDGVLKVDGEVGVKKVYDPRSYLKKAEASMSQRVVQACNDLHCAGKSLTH

Row | Compound | inhibition
1 | CCOc1c2ccc(C(=O)NCc3ccc(OC(F)(F)F)cc3)cc2nn1C | 44% (active)
2 | Cc1cc(C)cc(NC(=O)Cn2cnc3c(nnn3Cc3ccc(F)cc3)c2=O)c1 | 1.33% (inactive)
3 | COc1cccc(NC(=O)CN(C)C(=O)c2cc(Cl)nc3ccccc23)c1 | 2.95% (inactive)
4 | Nc1ccc(-c2nnc(-c3ccc(-c4ccccc4)cc3)o2)cc1 | 62.9% (active)
5 | NC(=O)C1CCN(C(=O)COc2ccc3c4c(c(=O)oc3c2)CCC4)CC1 | 30.9% (active)
6 | Cc1ccc(N2C(=O)CC(N3CCSCC3)C2=O)c(C)c1 (centres undefined) | 3.11% (inactive)
7 | c1ccc(-c2cn3c(n2)CCc2ccc4cccnc4c2-3)cc1 | 6.65% (inactive)
8 | COCc1cc(=O)oc2cc(NS(=O)(=O)c3ccc(C)cc3)ccc12 | 62.4% (active)
9 | C=CCNc1nc(N)c(C(=C(C#N)C#N)c2ccccc2)s1 | 135% (active)
10 | CCN(CC)C(=O)Oc1ccc(Br)cc1C(=O)Nc1ccc(F)c(Cl)c1 | -6.9% (inactive)
11 | CN(Cc1ccccc1)CC(O)COc1ccc(CNCc2cc3ccccc3s2)cc1 (centres undefined) | 0.16% (inactive)
12 | Cc1ccc(C(C(=O)NC2CCCCC2)N(C(=O)c2csnn2)C2CC2)o1 (centres undefined) | 1.93% (inactive)
13 | Cc1ccccc1C1CC(c2cccs2)=NN1S(C)(=O)=O (centres undefined) | -0.14% (inactive)
14 | CCN(CC)CCCNC(=O)COc1ccc2oc3c(c2c1)CCCC3 | 0.55% (inactive)
15 | Cc1noc(C)c1C(=O)NCCc1ccc(S(N)(=O)=O)cc1 | 0.56% (inactive)
16 | CSc1ccc(CN2CCC2(C)C(=O)NCc2ccccc2Br)cc1 (centres undefined) | -0.17% (inactive)
17 | CCCS(=O)(=O)Nc1ccc(-c2cn3c(n2)SCC3)cc1 | 0.71% (inactive)
18 | O=C(Nc1ccccc1Cl)/C(Cl)=C(\Cl)S(=O)c1ccccc1 (centres undefined) | -3.21% (inactive)
19 | COc1ccc(C(=O)NC2CCN(C(=O)Nc3ccc(F)cc3)CC2)cc1 | -0.69% (inactive)
20 | CC(Oc1ccc2c(-c3ccccc3)cc(=O)oc2c1)C(=O)NC(Cc1c[nH]c2ccccc12)C(=O)O (centres undefined) | -3.79% (inactive)
21 | O=C1CC(c2cccc(Br)c2)C2=C(CCCC2=O)N1 (centres undefined) | 11.8% (inactive)
22 | CCN1CCc2c(C#N)c(NCc3ccccc3)nc(NCCO)c2C1 | 33.9% (active)
23 | NS(=O)(=O)c1ccc(N2C(=O)C3C4CC(C(Br)C4Br)C3C2=O)cc1 (centres undefined) | 2.97% (inactive)
24 | Cc1c(C)n2c(SCC(=O)N3CCCC3)nnc2[nH]c1=O | -0.46% (inactive)

Row | Compound | inhibition
25 | N#Cc1ccccc1S(=O)(=O)N1CCN(Cc2c(O)ccc3ccccc23)CC1 | 2.66% (inactive)
26 | Cc1nc(=O)c(-c2ccccc2)c(C)n1-c1ccc(Br)cc1 | 2.14% (inactive)
27 | CS(=O)(=O)Nc1cccc(C2=NN(C(=O)c3cccc(F)c3)C(c3cccs3)C2)c1 (centres undefined) | 5.49% (inactive)
28 | CC1=CC=CN2C1=NC(=O)CC2(C)C(=O)N(CC(=O)NC1CCCC1)c1ccccc1C (centres undefined) | 164% (active)
29 | CCc1nc2c(OCCc3cccc(OC)c3)cccn2c1N(C)C(=O)c1ccc(C)cc1 | 1.14% (inactive)
30 | Cc1c(C(=O)Nc2cccc(Cl)c2)cn2c(nc3ccccc32)c1C#N | -0.2% (inactive)
31 | CCCn1c(=O)c(C(=O)Nc2cc(C)ccn2)c(O)c2ccccc21 | 1.3% (inactive)
32 | COC(=O)C1NN=C(C(=O)c2ccc(Br)cc2)C1c1cccc(Br)c1 (centres undefined) | -2.34% (inactive)
33 | CN1CCN(Cc2ccc(OC(F)(F)F)cc2)CC1 | -3.02% (inactive)
34 | O=c1c2c(nc3cc(-c4cccc(Cl)c4)[nH]n13)CCCC2 | 3.87% (inactive)
35 | Cc1ccc(-c2nnc(-n3nnc4ccccc43)c3ccccc23)cc1 | -0.52% (inactive)
36 | COc1ccc(NC(=O)c2cc3nc(-c4ccccc4)cc(C)n3n2)cc1OC | 1.45% (inactive)
37 | CCNC(=O)COC(=O)CCNC(=O)c1cccc(C)c1 | -2.08% (inactive)
38 | COc1ccc(-c2oc3ncnc(NCCCO)c3c2-c2ccc(OC)cc2)cc1 | 58.3% (active)
39 | CC1(C(=O)NCc2ccc(F)c(F)c2)Cc2c(-c3ccc4c(c3)OCO4)ccnc2O1 (centres undefined) | 44.6% (active)
40 | COc1ccc(CCNC(=O)c2ccccc2-c2ccccc2C(=O)O)cc1OC | 2.28% (inactive)
41 | C/C(=N/OC(=O)c1ccc(Br)cc1)c1ccc(C)cc1 | 1.15% (inactive)
42 | Cc1ccc(Cc2c(-c3ccco3)nc3ccc(Cl)cn23)cc1 | 6.29% (inactive)
43 | O=C(Nc1ccc([N+](=O)[O-])cc1)C1(c2ccccc2)CCOCC1 | -1.46% (inactive)
44 | COc1cc(NC(=O)CSC(=S)N2CCCC2)c(OC)cc1Cl | 9.36% (inactive)
45 | O=C(Nc1ccc(-c2nnc(-c3ccccc3)o2)cc1)C1CCCO1 (centres undefined) | 61.2% (active)
46 | CCOC(=O)CSc1nc2c(c(=O)n(Cc3ccccc3Cl)c(=O)n2C)n1C | 88% (active)
47 | COc1ccc(S(=O)(=O)N2CCN(c3cnccn3)CC2)cc1 | 2.14% (inactive)
48 | COc1cccc(CN2CCC(C(=O)NC(c3ccc4c(c3)OCO4)c3ccccn3)CC2)c1 (centres undefined) | 0.6% (inactive)

Row | Compound | inhibition
49 | C[C@H](O)[C@@H]1C(=O)N2CCc3c([nH]c4ccccc34)[C@@H]2C[C@@H]1N(C)C(=O)Nc1ccc(F)cc1 | 55.9% (active)
50 | Cc1ccc(S(=O)(=O)N2CC(=O)Nc3ccccc32)cc1C | -0.25% (inactive)
51 | COc1ccc(-c2oc3ncn(Cc4ccco4)c(=N)c3c2-c2ccc(OC)cc2)cc1 | 7.98% (inactive)
52 | Cn1nc(N)c2ncc(C(Cl)(Cl)Cl)nc21 | -3.83% (inactive)
53 | CCOC(=O)c1[nH]c2ccc(OC)cc2c1NC(=O)N1CCOCC1 | 28.4% (active)
54 | O=C(Nc1cccc2ccccc12)NC1CC1 | 9.02% (inactive)
55 | O=c1c2cc([N+](=O)[O-])ccc2nc2n1CCC2 | 3.1% (inactive)
56 | Cc1cn(C2OC[C@@H](O)[C@@H]2CO)c(=O)[nH]c1=O (some centres undefined) | 0.66% (inactive)
57 | COc1ccc(-c2cn3ccc(C)cc3n2)cc1 | 70.2% (active)
58 | O=[N+]([O-])c1ccc2c(c1)C(N1CCOCC1)/C(=C/C1(O)CCCCC1)O2 (centres undefined) | -4.67% (inactive)
59 | O=C(c1cc(-c2ccc(Cl)s2)nc2ccccc12)N1CCOCC1 | 93.6% (active)
60 | CC1CCCCC1NC(=O)CO/N=C/c1ccc(OC(F)F)cc1 (centres undefined) | -0.83% (inactive)
61 | COc1ccc(CNC(=O)c2c[nH]c3c(OC)cc(OC)cc3c2=O)cc1 | 34.8% (active)
62 | COC(=O)c1sc(N)c(C(=O)OC)c1COC(=O)CNS(=O)(=O)c1ccc(C)cc1 | 1.77% (inactive)
63 | Cc1cc(C(=O)OCC(=O)Nc2nccs2)c2ccccc2n1 | -2.68% (inactive)
64 | C=CC[C@@H](CC(=O)N[C@@H](CO)Cc1ccccc1)C(=O)N[C@H](COC(=O)[C@H](CC=C)CC(=O)OC(C)(C)C)Cc1ccccc1 | 3.8% (inactive)
65 | COc1cccc(N2CC(NC(=O)c3ccc4ccccc4c3)CC2=O)c1 (centres undefined) | 1.83% (inactive)
66 | O=C(NNC(=O)c1ccco1)Nc1ccccc1 | -0.74% (inactive)
67 | Cc1cccc(CCNC(=O)Cn2ncc3c([nH]c4ccc(C)cc43)c2=O)c1 | 1.24% (inactive)
68 | Cc1nc2ccc(NC(=O)N3CCC(c4ccccc4)C3)cc2nc1C (centres undefined) | 72.4% (active)
69 | CC(=O)Nc1cccc(Nc2ccc(C#N)cc2)c1 | 0.34% (inactive)
70 | COc1cccc(Cn2cnc3c([N+](=O)[O-])c(C)c(C)cc32)c1 | -3.25% (inactive)
71 | CC(c1nnc(SCC(=O)Nc2sccc2C#N)n1-c1ccc(Cl)cc1)N(C)C (centres undefined) | -0.06% (inactive)
72 | CC(C)c1cc(NCc2ccccn2)n2c(nc3ccccc32)c1C#N | 17.6% (inactive)

Row | Compound | inhibition
73 | COc1cc2sc(C)nc2cc1C | 4.23% (inactive)
74 | CN(C(=O)COC(=O)c1cc(-c2ccco2)nc2ccccc12)C1CCS(=O)(=O)C1 (centres undefined) | 4.55% (inactive)
75 | O=C(OCC(=O)N1CCCCCC1)c1ccc(Br)c(S(=O)(=O)N2CCOCC2)c1 | -1.57% (inactive)
76 | COCc1cc(=O)[nH]c(SC)n1 | 2.44% (inactive)
77 | CCN(C(=O)c1cc([N+](=O)[O-])ccc1NCc1cccnc1)c1ccccc1 | 2.57% (inactive)
78 | O=C(COC(=O)CCCN1C(=O)c2cccc3cccc(c23)C1=O)NC1CCS(=O)(=O)C1 (centres undefined) | 45.1% (active)
79 | CCOc1ccccc1C1C(C(=O)OC)=CN(C)C=C1C(=O)OC | 180% (active)
80 | CCn1c(SC)nc(O)c(C(c2ccc(OC)c(O)c2)c2c(O)nc(SC)n(CC)c2=O)c1=O | 0.76% (inactive)
81 | COc1ccc(CCNC(=O)C(=O)Nc2ccc3nc4n(c(=O)c3c2)CCCCC4)cc1OC | -5.38% (inactive)
82 | Cc1cc(=O)oc2c1ccc1ccccc12 | 37% (active)
83 | Cc1nc(C(=O)NCc2ccccc2)sc1C1(C)CC(c2cccnc2)=NO1 (centres undefined) | -0.93% (inactive)
84 | COC(=O)c1onc(-c2c(OC)cc(OC)cc2OC)c1C(=O)OC | -3.51% (inactive)
85 | CC(C)(C)c1ccc(/C=C/C(=O)NCCCn2ccnc2)cc1 | 1.36% (inactive)
86 | CC1CC(NC(=O)/C(C#N)=C/c2ccc[nH]2)CC(C)(C)C1 (centres undefined) | -0.18% (inactive)
87 | Cc1oc(CC(C)C)c(CN2CCCC2)c1C(=O)O | -9.07% (inactive)
88 | O=C(CCS(=O)(=O)c1ccccc1Cl)Nc1ccc(S(=O)(=O)Nc2ncccn2)cc1 | -1.51% (inactive)
89 | CCOc1ccccc1C1CC(c2ccc(Cl)cc2)Nc2nc(N)nn21 (centres undefined) | 4.25% (inactive)
90 | CCc1cc(=O)oc2cc(C)cc(OC(C)C(=O)O)c12 (centres undefined) | 176% (active)
91 | C=CCn1c(CCNC(=O)c2cccs2)n[nH]c1=S | 0.26% (inactive)
92 | COc1ccc(OC)c(CN2C(=O)CCC2(C)C(=O)NC2CCCCCC2)c1 (centres undefined) | -0.66% (inactive)
93 | Cc1ccc(-c2nc(COC(=O)c3c(C)noc3C)cs2)cc1 | 1.63% (inactive)
94 | CC(C)c1ccc(C(=O)OC2CCOC2=O)cc1 (centres undefined) | -2.02% (inactive)
